Screening results (PubChem)
FBPA coupling cs: qHTS Assay for Inhibitors of Fructose-1,6-bisphosphate Aldolase from Giardia Lamblia: Coupling assay counterscreen | coupling enzyme system counterscreen, AmpLite Red fluorescence | AID 2472, 2010 | 290,000 compounds, 0.67% hits | activity change, negative = inhibition, % at 58.2 µM, hits read low; in the data active means activity change below about -30%
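Final compound at 57.5 uM, incubated 10 min at RT with coupling enzyme reagent (glyceraldehyde-3-phosphate), then 20 min with substrate and AmpLite Red detection. Fluorescence read at 525/598 nm; tests interference with the coupling assay, not aldolase inhibition.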
Tau fluor counter: Counterscreen qHTS for Inhibitors of Tau Fibril Formation, Fluorescence Polarization | Potency, µM (doses to about 57.7 µM), without a hit: top-dose activity change, negative = decrease | tau K18 P301L Alexa594 fluorescence, heparin fibrillization | AID 1463, 2008 | 280,000 compounds, 0.93% hits; further: potency means the concentration at half of the fitted maximal effect; nearly all actives have a fitted effect of over 55% in size
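Human tau K18 P301L (15 uM unlabeled, 0.24 uM Alexa 594-labeled) in 100 mM sodium acetate pH 7 with 20 uM heparin, 6 hr at 37 C. ThT 30 uM added, 1 hr ambient; Alexa 594 FP and total fluorescence read at 555/632 nm.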
USP1 inh: Inhibitors of USP1/UAF1: Primary Screen; Ubiquitin carboxyl-terminal hydrolase 1 (Homo sapiens), O94782; recombinant USP1/UAF1, Ub-Rhodamine cleavage fluorescence; Potency, µM (titrated, usually from 57.1 µM), without a hit: top-dose activity change, negative = inhibition, actives largely listed as inhibitors; 390,000 compounds, 0.23% hits; AID 743255, 2014; further: potency means the concentration at half of the fitted maximal effect; nearly all actives have a fitted effect of over 60% in size
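High-throughput fluorogenic screen: 1nM USP1/UAF1 complex, Ub-Rho substrate 150nM final, 50mM HEPES pH 7.8 with 0.5mM EDTA, 0.1 mg/ml BSA, 1mM TCEP and 0.01% Tween-20.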
Tau fibril ThT: qHTS for Inhibitors of Tau Fibril Formation, Thioflavin T Binding; AID 1460, 2008; 270,000 compounds, 2.1% hits; Potency, µM (doses to about 57.4 µM), without a hit: top-dose activity, negative = inhibition, usual class: inhibitors; recombinant tau K18 P301L, heparin-induced fibrillization, ThT fluorescence; Microtubule-associated protein tau (Homo sapiens), P10636; further: potency means the concentration at half of the fitted maximal effect; nearly all actives have a fitted effect of over 55% in size
Target sequence (P10636 561-689 P618L limits assumed): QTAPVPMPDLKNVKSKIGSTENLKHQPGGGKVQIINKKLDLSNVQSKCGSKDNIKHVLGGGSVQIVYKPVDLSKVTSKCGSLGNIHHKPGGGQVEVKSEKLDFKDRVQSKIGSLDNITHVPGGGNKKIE
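Fibril formation assay: tau K18 P301L at 15 uM with trace Alexa 594 label, heparin inducer 20 uM, pH 7 sodium acetate buffer, 37 C for 6 hr; endpoint ThT signal.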
Tau fibril FP: qHTS for Inhibitors of Tau Fibril Formation, Fluorescence Polarization; Microtubule-associated protein tau (Homo sapiens), P10636; K18 P301L tau heparin fibrillization, Alexa594 FP, 6 h; Potency, µM (top dose mostly 57.7 µM), inactives show at the highest dose activity, negative = inhibition, usual class: inhibitors; 280,000 compounds, 0.39% hits; further: potency means the concentration at half of the fitted maximal effect; nearly all actives have a fitted effect of over 55% in size
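Read-out: fluorescence polarization of Alexa 594-labeled tau (0.24 uM), 555 nm excitation, 632 nm emission. Mixtures held 15 uM unlabeled K18 P301L, compound and 20 uM heparin, pH 7 acetate buffer, incubated 6 hr at 37 C.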
* marks the source's active call; other numbers are inactive results; ? = inconclusive; / = no result shown; [ ] = remark or other dose. Rows were chosen to be rich in hits. Some 2.3% of all compounds tested hit in one or more screens of this group. Unless noted, the call rests on the fitted dose curve; in most records, active means well fitted curve in the direction sought with a large enough effect; inconclusive means small, poorly fitted or top-dose-only effect, or another doubt; inactive means no such curve, though single readings can be large; an effect the other way counts as inactive or inconclusive. On the % scale 0 is the no-effect control and ±100 the full control effect.

SMILES | FBPA coupling cs | Tau fluor counter | USP1 inh | Tau fibril ThT | Tau fibril FP
CC(=O)OCC1OC(c2ccc3c(c2)OCO3)C=CC1OC(C)=O (stereo not drawn) | 0.5 | 2.3%[11.6 µM] | / | 2.1%[11.5 µM] | -6.9%[11.6 µM]
COc1cc(/C=C2\C(=O)NN(c3ccc(C)cc3)C2=O)cc([N+](=O)[O-])c1O | -0.1 | ? | -24.3% | 12.6µM* | -4.3%
O=c1ccc(-c2nc3ccccc3n2Cc2ccc(Cl)cc2)c[nH]1 | 0.5 | / | -21.0% | / | /
O=C(O)c1cc(N2N=C(C(F)(F)F)/C(=C/C=C/c3ccco3)C2=O)ccc1Cl | 2.0 | -10.4% | 28.2µM* | -3.6% | -1.2%
CC(=O)Nc1cc(NC(C)=O)c(N=Nc2ccccc2)cc1C | 1.5 | ? | -7.3% | / | 12.0%
C/C(N)=C(/C#N)C(=O)COC(=O)c1cccc2ccccc12 | -1.1 | ? | 2.1% | -3.4% | -14.4%
Cc1sc2ncnc(N/N=C/c3ccc(O)cc3)c2c1C | -0.3 | 12.6µM*[quencher] | -18.9% | 4.47µM* | 8.6%
COc1ccc2[nH]c(=O)c(CN(Cc3ccccc3OC)Cc3nnnn3CC3CCCO3)cc2c1 (stereo not drawn) | -25.2 | -9.5% | -13.3% | -5.8% | 3.7%
COC1=C(Nc2ccc(OC)cc2)C(=O)c2ccccc2C1=O | -33.8* | ? | -17.7% | 11.2µM* | ?
CC(C)C(C(=O)O)N1C(=O)/C(=C/c2ccc(Br)cc2)SC1=S (stereo not drawn) | 10.0 | / | / | / | /
CCOC(=O)c1cc(-c2ccc(/C=C3/C(=O)NC(=O)C(C#N)=C3C)o2)ccc1Cl | -4.5 | ? | ? | ? | -10.9%
CC(=O)NC1=C(NC2CCS(=O)(=O)C2)C(=O)c2ccccc2C1=O (stereo not drawn) | -50.8* | 8.1% | ? | 11.9% | 6.6%
CCOc1ccccc1NC(=O)C(OC(=O)c1ccc(O)cc1)c1ccccc1 (stereo not drawn) | -13.3 | ? | -8.7% | 4.7% | 22.4µM*
COC(=O)c1sc(NC(=O)c2cc(-c3ccccc3)nc3ccccc23)c(C#N)c1C | -73.3* | ? | -8.5% | 28.2µM* | ?
Cc1ccc(C(=O)NNC(=O)c2ccc(S(=O)(=O)N3CCCCC3)cc2)cc1 | / | / | -7.0% | / | /
COc1cc(/C=C\C(=O)Nc2cc(=O)n(C)c(=O)n2C)cc(OC)c1OC | -3.3 | -1.4% | -11.5% | -7.5% | 0.2%
COc1cccc(C2C(C(=O)Nc3ccccc3)=C(C)N=c3s/c(=C/c4ccc(OCC(=O)O)cc4)c(=O)n32)c1 (stereo not drawn) | 0.9 | 12.7% | -19.4% | ? | 0.1%
CC(C)C1=CC(=Nc2ccc(S(N)(=O)=O)cc2)C=C(C(C)C)C1=O | -43.1* | / | -7.4% | / | /
COc1ccc(Cl)cc1N(C)C(=O)C(=O)Nc1ccc2nc3n(c(=O)c2c1)CCCCC3 | / | -8.2% | -21.1% | -2.6% | 4.7%
Cc1cc(/C=N\NC(=O)COc2cccc3cccnc23)c(C)n1-c1ccc(Br)cc1 | 0.9 | -29.3% | -14.9% | ? | -10.2%
O=S(=O)(Nc1ccc(Cl)cc1)c1cccc(S(=O)(=O)c2ccc(Cl)c(Cl)c2)c1 | / | ? | -28.8% | 9.9% | 11.2µM*
Cc1ccc(C2=NN=C(NC(=O)CSc3nc(C)cc(C)n3)SC2)cc1 | 0.6 | -18.3% | / | 12.6µM* | ?
Cc1ccc(-c2nnc(Nc3cccc(C(F)(F)F)c3)c3ccccc23)cc1S(=O)(=O)N1CCOCC1 | / | ? | -24.7% | -14.9% | ?
COc1cccc(-n2c(SCc3ccccc3C)nc3c([nH]c4ccccc43)c2=O)c1 | / | -16.1% | -31.7% | -4.8% | -0.8%
CCOc1ccc(/C=C/C(=O)c2c(O)c3ccccc3oc2=O)cc1 | 7.4 | 1.0% | -16.9% | ? | 2.5%
SMILES | FBPA coupling cs | Tau fluor counter | USP1 inh | Tau fibril ThT | Tau fibril FP
CN1CCC(Nc2ncc3ncnc(Nc4ccc(F)c(Cl)c4)c3n2)CC1 | 1.0 | -14.2% | / | -9.6% | 2.9%
O=[N+]([O-])c1ccc(C(=S)N2CCN(c3ccc(F)cc3)CC2)cc1 | -3.9 | -28.2% | -26.3% | ? | -0.9%
COC(=O)c1sc2nc(C)c([N+](=O)[O-])c(C)c2c1N | 0.6 | -24.7% | -4.5% | 3.16µM* | -2.8%
CCOC(=O)c1sc(NC(=O)c2cccs2)cc1C | 0.7 | -27.0% | -17.1% | -11.1% | -8.1%
O=C1CCCc2c1cc(C(=O)Nc1ccc(Br)cn1)c(=O)n2-c1ccccc1 | -51.3* | ? | -9.9% | ? | ?
COc1ccc(NC2=CC(c3ccc(OC)c(OC)c3)N(c3ccc(OC)cc3)C2=O)cc1 (stereo not drawn) | -0.7 | 0.3% | -2.0% | -1.5% | 7.6%
Cc1cc(C)c(S(=O)(=O)Nc2ccc[nH]c2=O)c(C)c1 | -71.7* | 4.9% | -19.7% | 6.1% | 1.7%
O=C(O)CN1C(=O)/C(=C/c2ccc(SCc3ccccc3)o2)SC1=S | -55.4* | -10.9% | ? | 12.6µM* | -7.7%
O=C1/C(=C/c2ccncc2)SC(=S)N1Nc1ccccc1 | -5.2 | ? | ? | 17.8µM* | ?
COc1ccc(CN=C(Nc2ccccc2)SC2CC(=O)NC2=O)cc1 (stereo not drawn) | -0.1 | -63.0% | 6.8% | 10µM* | -4.4%[2.34 µM]
O=C(O)c1ccccc1NS(=O)(=O)c1ccc(NN=Cc2ccccc2F)c([N+](=O)[O-])c1 | / | / | -14.6% | / | /
Cc1cccc(C)c1NS(=O)(=O)c1ccc2c(c1)[C@H]1C=CC[C@H]1[C@@H](c1ccc(Cl)cc1)N2 | / | ? | 3.2% | ? | -2.1%
O=C1CCn2c1c(O)c1ccccc1c2=O | / | / | 5.01µM* | / | /
CCCCOc1[nH]c2nc(-c3ccco3)n(Cc3ccco3)c(=N)c2c1C#N | -1.3 | ? | -18.8% | 22.4µM* | -11.1%
COc1ccc(NC(=O)c2oc3ccc(S(=O)(=O)N(C)C4CCCCC4)cc3c2C)cc1Cl | / | ? | ? | -6.4% | ?
c1ccc(N2CCN(c3nc(NCc4ccco4)c4ccccc4n3)CC2)cc1 | -3.6 | 25.1µM*[quencher] | -20.8% | ? | 3.3%
Cc1cccc(OCC(=O)OCC(=O)N2CCN(C(=O)c3ccco3)CC2)c1C | / | / | -14.9% | / | /
COc1ccc(OC)c(-c2nnc3n(CCc4ccccc4)c(=O)c4ccccc4n23)c1 | / | ? | -5.6% | -2.1% | -6.8%
COc1cc(-c2oc3cc(O)ccc3c(=O)c2O)ccc1O | 4.4 | ? | / | ? | 9.3%
CCN1C(=O)/C(=C\c2ccc(-c3ccc([N+](=O)[O-])cc3OC)o2)SC1=Nc1cccc(C(=O)O)c1 | 0.4 | ? | ? | 14.1µM* | -17.4%
